Data from PubChem BioAssay (NCATS).
Inconclusive results are not listed. Active and inactive are the calls of the source. The call rests on the fitted dose curve; in most records, active means well fitted curve in the direction sought with a large enough effect in the repeat runs; inconclusive means weak or mixed curves; inactive means no such curve, though single readings can be large; an effect the other way counts as inactive or inconclusive.

Experiments:
[1] = molecular target: Cytochrome P450 2D6 (Homo sapiens) (UniProt P10635); assay: Cytochrome P450 family 2 subfamily D member 6 (CYP2D6) small molecule antagonists: luciferase biochemical (cell-free) qHTS assay (AID 1645840)
Cytochrome P450 2D6 (Homo sapiens), sequence (P10635 whole entry, looked up): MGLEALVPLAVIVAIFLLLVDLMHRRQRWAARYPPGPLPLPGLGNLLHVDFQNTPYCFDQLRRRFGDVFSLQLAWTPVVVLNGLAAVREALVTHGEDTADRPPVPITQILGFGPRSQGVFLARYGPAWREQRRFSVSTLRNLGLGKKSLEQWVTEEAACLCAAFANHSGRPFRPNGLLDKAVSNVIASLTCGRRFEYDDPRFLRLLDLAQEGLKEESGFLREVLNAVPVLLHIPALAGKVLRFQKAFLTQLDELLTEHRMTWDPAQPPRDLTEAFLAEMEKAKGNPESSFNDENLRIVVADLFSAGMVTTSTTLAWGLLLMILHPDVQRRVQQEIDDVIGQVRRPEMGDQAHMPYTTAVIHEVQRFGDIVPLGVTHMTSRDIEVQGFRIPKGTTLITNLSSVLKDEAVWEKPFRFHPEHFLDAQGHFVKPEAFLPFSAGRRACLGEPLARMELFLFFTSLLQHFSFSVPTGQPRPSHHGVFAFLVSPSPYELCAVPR
How it was run: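 P450-Glo CYP2D6 system: proluciferin substrate converted by enzyme to luciferin, read by luminescence proportional to activity. Enzyme-substrate mix with compound 10 min at room temperature, then NADPH regeneration 1 h before detection reagent.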

[2] = molecular target: Cytochrome P450 2C9 (Homo sapiens) (UniProt P11712); assay: Cytochrome P450 family 2 subfamily C member 9 (CYP2C9) small molecule antagonists: luciferase biochemical (cell-free) qHTS assay (AID 1645842)
Cytochrome P450 2C9 (Homo sapiens), sequence (P11712 whole entry, looked up): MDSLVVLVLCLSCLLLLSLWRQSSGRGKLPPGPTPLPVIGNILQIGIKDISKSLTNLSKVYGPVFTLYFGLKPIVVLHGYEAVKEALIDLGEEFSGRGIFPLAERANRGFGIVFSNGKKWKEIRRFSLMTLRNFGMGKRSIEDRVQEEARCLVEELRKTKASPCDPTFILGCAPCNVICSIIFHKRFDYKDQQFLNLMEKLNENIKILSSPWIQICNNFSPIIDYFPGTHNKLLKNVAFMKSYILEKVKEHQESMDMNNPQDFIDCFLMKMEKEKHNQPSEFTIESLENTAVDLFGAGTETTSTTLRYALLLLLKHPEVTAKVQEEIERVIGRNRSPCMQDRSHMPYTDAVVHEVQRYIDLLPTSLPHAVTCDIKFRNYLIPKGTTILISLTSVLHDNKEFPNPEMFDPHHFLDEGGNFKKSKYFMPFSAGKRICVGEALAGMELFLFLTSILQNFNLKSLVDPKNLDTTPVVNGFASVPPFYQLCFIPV
How it was run: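 P450-Glo CYP2C9 system: proluciferin substrate with enzyme in mix containing 0.4% BSA, 10 min at room temperature, then NADPH regeneration solution added and incubated 1 h at 37C. Detection reagent stopped reaction; luminescence read after 20 min as RLU.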
Further: nearly all actives have a fitted effect of over 55% in size.
Potency means the concentration at half of the fitted maximal effect.

| Structure (SMILES) | Potency [1] | Potency [2] |
| --- | --- | --- |
| CCn1cc(/C=C(\NC(=O)c2ccc(C)cc2)C(=O)NCCCn2ccnc2)c2ccccc21 | 0.169 µM (active) | 1.34 µM (active) |
| CCc1ccc(-n2c(SCc3ccccc3C)nc3[nH]ncc3c2=O)cc1 | 9.52 µM (active) | 19 µM (active) |
| CC1=C(C(=O)Nc2cccc(-c3cn[nH]c3)c2)C(c2ccccc2Cl)N=C(Nc2nc3ccccc3o2)N1 (stereo not drawn) | 21.3 µM (active) | 1.07 µM (active) |
| O=c1cc2nc(-c3cccs3)nc(SCCOc3ccc(Cl)cc3)n2[nH]1 | inactive | 19 µM (active) |
| CCOc1ccc(CNC(=O)Cn2c(=O)c3cccn3c3ccc(F)cc32)cc1 | inactive | inactive |
| Cc1ccc(NC(=O)Cn2c(=O)n(CCC(=O)NCc3ccc4c(c3)OCO4)c(=O)c3sccc32)c(C)c1 | 1.69 µM (active) | 2.13 µM (active) |
| CCc1ccc(-n2c(SCc3ccccc3F)nc3[nH]ncc3c2=O)cc1 | 12 µM (active) | 4.77 µM (active) |
| Cc1ccc(OCC(=O)Nc2cccc(OCc3cc(=O)n4cccc(C)c4n3)c2)cc1C | inactive | 0.756 µM (active) |
| CC1(C#N)CCN(c2c(C(=O)N3CCC(S(C)(=O)=O)CC3)cnc3cc(F)c(F)cc23)CC1 | inactive | inactive |
| Cc1ccc(C(=O)c2cn(CC(=O)Nc3ccc4c(c3)OCCO4)c3nc(C)ccc3c2=O)cc1 | inactive | 9.52 µM (active) |
| Oc1c(C(c2ccc(Cl)cc2Cl)N2CCN(Cc3ccccc3)CC2)sc2nc(-c3ccco3)nn12 (stereo not drawn) | 7.56 µM (active) | 6.01 µM (active) |
| C[C@H](O[C@H]1OCCN(Cc2n[nH]c(=O)[nH]2)[C@H]1c1ccc(F)cc1)c1cc(C(F)(F)F)cc(C(F)(F)F)c1 | 10.7 µM (active) | 9.52 µM (active) |
| CCOc1ccc(C(NC(=O)c2cc(OC)c(OC)c(OC)c2)c2cc(Cl)c3cccnc3c2O)cc1 (stereo not drawn) | inactive | 30.1 µM (active) |
| COc1ccc(-c2n[nH]c3c2cnc2cc(OC)c(OC)cc23)cc1 | inactive | inactive |
| CCc1ccc(-n2c(SCc3ccccc3Cl)nc3[nH]ncc3c2=O)cc1 | 15.1 µM (active) | 23.9 µM (active) |
| CCc1ccc(C2=CC(c3cccc(OC)c3OC)n3c(nc4ccccc43)N2)cc1 (stereo not drawn) | 16.9 µM (active) | 3.79 µM (active) |
| CCOc1ccc(NC(=O)Cn2cc(C(=O)c3cccs3)c3ccccc32)cc1 | inactive | 1.69 µM (active) |
| C#C[C@]1(O)CC[C@@H]2[C@@H]3CCC4=CCCC[C@@H]4[C@H]3C(=C)C[C@@]21CC | inactive | 3.38 µM (active) |
| CC(C)(C)c1ccc(S(=O)(=O)c2cnc(SCC(=O)Nc3ccc(F)c(Cl)c3)[nH]c2=O)cc1 | 16.9 µM (active) | 0.536 µM (active) |
| COc1cccc(-c2oc3ccc(C)cc3c(=O)c2O)c1 | 7.56 µM (active) | 7.56 µM (active) |
| CC1(C#N)CCN(c2c(C(=O)N3CCN(C(=O)C4CC4)CC3)cnc3c(F)cc(F)cc23)CC1 | inactive | 12 µM (active) |
| COc1ccc(CNC(=O)C(=O)Nc2c3c(nn2-c2ccccc2)CSC3)cc1 | inactive | 3.38 µM (active) |
| COc1cc(C(c2c(C)[nH][nH]c2=O)c2c(C)[nH][nH]c2=O)ccc1OC(=O)c1ccccc1F | inactive | 10.7 µM (active) |
| CCOc1ccccc1NC(=O)Cn1c(=O)n(CCC(=O)NCc2ccc3c(c2)OCO3)c(=O)c2ccccc21 | 0.425 µM (active) | 0.601 µM (active) |
